Compound activity (PubChem)
Shown are actives, neighbours in structure and some others; about 2.3% of the full set was active somewhere.
V-ATPase pHluor: regulators of yeast V-ATPase proton pumping, primary screen, pHLuorin cytosolic pH fluorescence; response, % at 10 µM; 350,000 compounds, 0.37% hits; S. cerevisiae; in the data active = response mostly above about 7.3%, no sharp cut-off; inactive = mostly below about 5.4%; note: actives read high
proKLK7 act: proKLK7 zymogen activators, primary screen, biochemical, fluorescence intensity; activation, % at 7 µM; purified proKLK7, EDANS-DABCYL substrate fluorescence; 100% is mature enzyme control, 0% vehicle; Kallikrein-7 (Homo sapiens), P49862; 370,000 compounds, 0.9% hits; AID 652039, 2013;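 active = activation above the mean of all tested compounds plus 3 SD, computed per campaign excluding outliers beyond control limits, cut at about 13% in these data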
ADAM17 inh: ADAM17 inhibitors, primary screen, biochemical, QFRET | recombinant ADAM17, EDANS/DABCYL FRET peptide cleavage | Disintegrin and metalloproteinase domain-containing protein 17 (Homo sapiens), P78536 | 370,000 compounds, 0.83% hits | inhibition, % at 6.95 µM;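 active = inhibition above the mean of compounds lying between control limits plus 3 SD, set per campaign, cut at about 8.5% in these data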;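 note: 0% = DMSO-only wells as the low control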
Target sequence (P78536 215-824 limits assumed): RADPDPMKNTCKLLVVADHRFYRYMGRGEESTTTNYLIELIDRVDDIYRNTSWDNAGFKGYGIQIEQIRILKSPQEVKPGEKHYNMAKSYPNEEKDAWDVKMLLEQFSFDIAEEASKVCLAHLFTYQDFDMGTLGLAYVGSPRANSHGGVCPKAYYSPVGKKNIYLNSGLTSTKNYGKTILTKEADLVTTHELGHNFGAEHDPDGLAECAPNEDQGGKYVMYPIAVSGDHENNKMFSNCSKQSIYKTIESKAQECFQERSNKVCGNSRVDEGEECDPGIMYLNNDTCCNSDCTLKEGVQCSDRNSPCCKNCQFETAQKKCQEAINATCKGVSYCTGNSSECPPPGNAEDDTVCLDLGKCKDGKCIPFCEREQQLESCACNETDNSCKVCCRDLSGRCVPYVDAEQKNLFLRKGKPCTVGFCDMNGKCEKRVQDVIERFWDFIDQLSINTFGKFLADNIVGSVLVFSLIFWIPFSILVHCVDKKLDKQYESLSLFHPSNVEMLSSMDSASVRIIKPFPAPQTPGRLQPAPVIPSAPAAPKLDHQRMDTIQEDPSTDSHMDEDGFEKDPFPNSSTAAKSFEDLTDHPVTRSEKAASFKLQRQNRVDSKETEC
ADAM10 inh: human ADAM10 inhibitors, primary screen, biochemical, QFRET, HTS; Disintegrin and metalloproteinase domain-containing protein 10 (Homo sapiens), O14672; recombinant ADAM10, EDANS/DABCYL FRET peptide cleavage, 3 h; inhibition, % at 7 µM; 370,000 compounds, 0.62% hits; AID 720582, 2013;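 active = inhibition above a per-campaign cutoff equal to the mean of compounds falling between control-based bounds plus 3 SD, cut at about 20% in these data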;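 note: 0% = DMSO wells while the 100% control is not disclosed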
ADAM10 confirm: human ADAM10 inhibitors, confirmation, biochemical, QFRET, triplicate; ADAM10 QFRET peptide cleavage, EDANS fluorescence; shares compounds with ADAM10 inh; AID 743208, 2013; inhibition, % at 6.95 µM; 2,100 compounds, 1% hits;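 active = inhibition above about 20% chosen separately for each screening run, limit read from the data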;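 note: 0% = DMSO wells and 100% = marimastat wells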
ADAM17 counter: ADAM17 inhibitors, counter-screen for ADAM10 exosite inhibitor project, biochemical, QFRET, high throughput | inhibition, % at 6.95 µM | 2,100 compounds, 0.5% hits | shares compounds with ADAM10 inh | ADAM17 QFRET peptide cleavage, EDANS fluorescence | AID 743214, 2013;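 active = mean triplicate inhibition above the solvent-only control wells' mean plus 3 SD, cut at about 12% in these data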;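 note: 0% = DMSO wells and 100% = marimastat wells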
ADAM10 ctr: ADAM10 inhibitors, counter-screen for ADAM17 exosite inhibitor project, biochemical, FRET, human ADAM10; shares compounds with ADAM17 inh; recombinant ADAM10, EDANS/DABCYL FRET peptide cleavage, 3 h; inhibition, % at 6.95 µM; 2,900 compounds, 47% hits; AID 743256, 2014;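 active = mean inhibition over the triplicate runs exceeds the activity threshold set in the earlier primary screen, cut at about 20% in these data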;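 note: 0% = DMSO wells and 100% = marimastat wells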
ADAM17 confirm: ADAM17 inhibitors, hit retest, confirmation, biochemical, QFRET peptide cleavage | shares compounds with ADAM17 inh | AID 743257, 2014 | 2,900 compounds, 65% hits | recombinant ADAM17, EDANS/DABCYL QFRET peptide cleavage | inhibition, % at 6.95 µM;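 active = mean inhibition across replicates above the hit cutoff set in the primary screen, cut at about 8.5% in these data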;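 note: 0% = DMSO wells and 100% = marimastat wells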
An asterisk follows results filed as active; . = no result shown.

SMILES | V-ATPase pHluor | proKLK7 act | ADAM17 inh | ADAM10 inh | ADAM10 confirm | ADAM17 counter | ADAM10 ctr | ADAM17 confirm
O=C(O)c1cccc(NC(=S)N/N=C/c2ccccc2OCc2ccc(Br)cc2)c1 | 0.3 | 0.4 | -1.4 | 22.9* | 3.0 | 1.2 | . | .
CN(C(=O)c1cccc(NC(=O)Cc2ccc(NC(=O)C3CCN(S(=O)(=O)c4cccc([N+](=O)[O-])c4)CC3)cc2)c1)C1CCC1 | -2.4 | 0.8 | 12.4* | 19.9* | -0.4 | 0.1 | 23.9* | 8.9*
CC(C)C[C@H](NS(=O)(=O)c1ccc(F)cc1F)C(=O)N1CCC[C@H]1C(=O)NCc1ccccc1 | . | 0.0 | -2.1 | -7.5 | . | . | . | .
CCOC(=O)C1=C(C(=O)OCC)C2N(Cc3ccc(C#N)cc3)c3ccccc3[C@@]23C[C@@H](C(=O)OC)N(S(=O)(=O)c2ccc(C#N)cc2)C3=N1 (stereo not given in full) | . | -0.3 | -2.1 | 4.7 | . | . | . | .
COC(=O)[C@]12C[C@H](CC(=O)NCc3cccc4ccccc34)C(=O)N(Cc3ccco3)C1=C[C@H](COCc1ccccc1)O[C@@H]2C | . | 0.6 | 7.0 | 22.4* | 5.8 | 2.2 | . | .
CCc1nc2ccccc2c(C(=O)OCC(=O)Nc2cccc(S(=O)(=O)N3CCOCC3)c2)c1C | -0.4 | 0.6 | 5.5 | 21.8* | 3.0 | 1.1 | . | .
COc1ccc(C2(C)NC(=O)N(CC(=O)Nc3ccc(S(=O)(=O)N4CCCC4)cc3)C2=O)cc1 (stereo not given) | -1.1 | 0.8 | -2.0 | 1.0 | . | . | . | .
COC(=O)N/N=C/c1cccs1 | -0.2 | 0.0 | -5.9 | -7.5 | . | . | . | .
Nc1cccc(S(=O)(=O)N2CCCN(S(=O)(=O)c3ccc4c(c3)OCCO4)CC2)c1 | . | . | 2.5 | 7.6 | . | . | . | .
CCOC(=O)C1=CCC(c2ccc([N+](=O)[O-])cc2)N(S(=O)(=O)c2ccc(C)cc2)C1 (stereo not given) | . | 0.4 | 5.8 | 17.8 | . | . | . | .
C/C(=N\NC(=S)NCCc1ccccc1)c1ccc(Cl)cc1 | -2.2 | 0.1 | 9.6* | 19.4 | . | . | 9.2 | 7.0
CC(C)(C)c1ccc(OCC(=O)NCc2ccco2)cc1 | -2.4 | 0.4 | 0.2 | 14.4 | . | . | . | .
Cc1ccc(C2CN(C)C3(C(=O)Nc4ccccc43)C23COc2ccccc2C3=O)cc1 (stereo not given) | 4.4 | 0.4 | 9.6* | 27.0* | 7.5 | 2.8 | 34.9* | 19.1*
COc1ccccc1S(=O)(=O)N(C)C[C@H]1Oc2cc(C#CCC3CCCC3)ccc2S(=O)(=O)N([C@H](C)CO)C[C@H]1C | -6.3 | 0.1 | 0.9 | 2.6 | . | . | . | .
CCn1c(COc2ccc(C)cc2)nnc1SCC(=O)Nc1ccccc1-c1ccccc1 | . | 0.2 | 7.0 | 13.6 | . | . | . | .
CC(C)c1cccc(-c2csc(C(O)c3cccc(Cl)c3)n2)c1 (stereo not given) | . | -0.2 | 9.7* | 11.9 | . | . | 19.4 | 12.6*
CCCCN1CCN(C2=Nc3ccccc3Sc3ccccc32)CC1 | . | 0.5 | 4.0 | 10.2 | . | . | . | .
COc1ccc(C(C)=O)cc1CC1(C)C(=O)Nc2ccc(-c3cccc(C(F)(F)F)c3)cc21 (stereo not given) | . | -0.1 | 9.8* | 27.0* | 8.7 | 2.5 | 24.1* | 14.2*
Cc1cccc(N2CCN(C(=O)c3ccc4ncsc4c3)CC2)c1C | 4.5 | -0.4 | 8.9* | 8.4 | . | . | 0.9 | 0.8
O=S(=O)(c1ccc(Cl)cc1)N1CCCC1c1nc(-c2ccc(Cl)cc2)no1 (stereo not given) | -3.8 | 0.8 | 9.8* | 15.1 | . | . | 2.0 | 2.9
CC(=O)Nc1cccc(CCc2nc3ccccc3[nH]2)c1 | -4.3 | 0.1 | -2.6 | 1.7 | . | . | . | .
CC(/C=N\NC(=O)CSc1nnc(-c2ccc(Br)cc2)n1-c1ccccc1)=C\c1ccco1 | . | -1.8 | -0.8 | -7.9 | . | . | . | .
CC(C)(C)OC(=O)NCCc1ccccc1/C=C/S(=O)(=O)NCc1ccccc1 | . | 0.0 | -2.4 | 11.6 | . | . | . | .
CC(O)(c1ccc(F)c(F)c1)c1nc(-c2ccc3ccccc3c2)cs1 (stereo not given) | . | 1.3 | 21.7* | 44.3* | 7.3 | 3.1 | 17.1 | 9.4*
O=[N+]([O-])c1ccccc1/C=C/C1Nc2cccc3cccc(c23)N1 | . | -0.1 | -0.3 | -4.5 | . | . | . | .
SMILES | V-ATPase pHluor | proKLK7 act | ADAM17 inh | ADAM10 inh | ADAM10 confirm | ADAM17 counter | ADAM10 ctr | ADAM17 confirm
CC(C)C1=CC2C3C(=O)N(c4ccccc4)C(=O)C3C1C(=O)C2(C)O (stereo not given) | . | 0.2 | -0.1 | 5.3 | . | . | . | .
COc1ccc(NC(=O)CC2C(=O)N(C)C(=S)N2CCc2ccc(F)cc2)cc1 (stereo not given) | -2.5 | 0.8 | 11.8* | 20.8* | 0.8 | 0.1 | 25.3* | 14.1*
COc1cc(C(c2c(C)[nH][nH]c2=O)c2c(C)[nH][nH]c2=O)cc([N+](=O)[O-])c1O | -7.4 | -0.3 | 10.3* | 20.3* | 5.3 | 0.1 | 3.3 | 0.4
COn1c(SCc2ccccc2)nc2ccccc2c1=O | 0.6 | 0.3 | 2.7 | 7.3 | . | . | . | .
COC(=O)[C@]12C[C@H](CC(=O)NCCC(C)C)C(=O)N(Cc3cccc4ccccc34)C1=C[C@H](C(C)C)O[C@@H]2C1CC1 | . | 0.6 | 8.6* | 19.9* | 11.7 | 3.7 | 34.2* | 21.5*
CCCCCCCCN1C(=O)[C@@H](CC(=O)N2CCN(C(=O)C3CC3)CC2)C[C@@]2(C(=O)OC)C1=C[C@H](C(C)(C)C)O[C@@H]2C | . | 0.1 | -0.2 | 2.3 | . | . | . | .
O=C(NC(Cc1ccccc1)C(=O)N1CCCCCC1)c1ccccc1 (stereo not given) | 2.2 | -0.7 | 1.8 | 9.3 | . | . | . | .
Cc1cc(NC(=O)CS(=O)(=O)c2cn(Cc3cccc(Br)c3)c3ccccc23)no1 | . | 0.4 | 10.1* | 23.9* | 3.0 | 0.7 | 8.1 | 8.7*
CCCCCCCC/C=C\CCCCCCCC(=O)NCCc1ccc(O)c(O)c1 | -4.1 | -0.3 | 13.3* | 27.7* | 5.3 | 2.6 | 25.8* | 17.4*
O=C(Nc1ccccc1)OCC1COC(c2ccccc2)(c2ccccc2)O1 (stereo not given) | 0.6 | 0.2 | 10.6* | 24.8* | 9.4 | 3.1 | 24.4* | 11.8*
